# How the values were obtained:
# Assay in all cases: DAPPL (digital affinity profiling via proximity ligation, sequencing); 10 mM Tris-HCl pH 7.5, 50 mM NaCl, 1 mM DTT, 4% glycerol, room temperature, 30 min; GST-TFs on glutathione beads, 16-mer random dsDNA library, 0.1% formaldehyde crosslink after washing; high values mean tight binding
# Settings in all cases: protein: recombinant; tags: N-terminal GST; dsDNA, one strand shown
# FLI1 = molecular target: T1, FLI1 (Homo sapiens, UniProt Q01543 1-452)
# T1 sequence: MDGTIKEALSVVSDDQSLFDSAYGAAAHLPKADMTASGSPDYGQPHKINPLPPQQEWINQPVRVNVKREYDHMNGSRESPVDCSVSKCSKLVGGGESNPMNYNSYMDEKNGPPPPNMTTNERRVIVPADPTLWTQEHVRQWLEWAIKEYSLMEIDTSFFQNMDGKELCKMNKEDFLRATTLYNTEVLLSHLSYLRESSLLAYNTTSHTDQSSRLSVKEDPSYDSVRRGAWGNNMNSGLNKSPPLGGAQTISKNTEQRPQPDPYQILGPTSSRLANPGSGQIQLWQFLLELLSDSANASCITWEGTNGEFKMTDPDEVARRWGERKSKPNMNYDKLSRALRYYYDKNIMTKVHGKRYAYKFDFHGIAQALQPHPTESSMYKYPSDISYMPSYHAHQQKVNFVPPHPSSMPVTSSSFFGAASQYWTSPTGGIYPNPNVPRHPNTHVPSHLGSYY
# How it was run: (§1)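 Human transcription factors were made in yeast as GST fusions, captured on glutathione beads and barcoded with DNA. With a tag-only sample included, the pool was incubated with 200 nmole of a random double-stranded 16-mer DNA library in Tris/NaCl/DTT/glycerol buffer at room temperature for 30 min, then crosslinked with 0.1% formaldehyde after washing, ligated by proximity, amplified and sequenced. For binding signal, each hexamer's read frequency for a factor is divided by its frequency for the tag-only sample.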
# ELK1 = molecular target: T2, ELK1 (Homo sapiens, UniProt P19419 1-428)
# T2 sequence: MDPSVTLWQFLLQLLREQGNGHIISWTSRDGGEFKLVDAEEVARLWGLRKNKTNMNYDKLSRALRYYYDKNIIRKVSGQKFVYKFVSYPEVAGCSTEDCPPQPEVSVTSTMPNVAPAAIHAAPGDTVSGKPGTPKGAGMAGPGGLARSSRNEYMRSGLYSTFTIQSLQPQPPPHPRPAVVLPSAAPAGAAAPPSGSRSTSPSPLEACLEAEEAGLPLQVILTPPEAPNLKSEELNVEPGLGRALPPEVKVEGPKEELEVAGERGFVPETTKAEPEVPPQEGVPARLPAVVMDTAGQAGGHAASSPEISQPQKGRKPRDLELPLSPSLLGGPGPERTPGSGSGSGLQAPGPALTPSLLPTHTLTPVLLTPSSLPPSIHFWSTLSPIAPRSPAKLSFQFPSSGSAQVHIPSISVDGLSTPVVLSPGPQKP
# How it was run: as §1
# GABPA = molecular target: T3, GABPA (Homo sapiens, UniProt Q06546 1-454)
# T3 sequence: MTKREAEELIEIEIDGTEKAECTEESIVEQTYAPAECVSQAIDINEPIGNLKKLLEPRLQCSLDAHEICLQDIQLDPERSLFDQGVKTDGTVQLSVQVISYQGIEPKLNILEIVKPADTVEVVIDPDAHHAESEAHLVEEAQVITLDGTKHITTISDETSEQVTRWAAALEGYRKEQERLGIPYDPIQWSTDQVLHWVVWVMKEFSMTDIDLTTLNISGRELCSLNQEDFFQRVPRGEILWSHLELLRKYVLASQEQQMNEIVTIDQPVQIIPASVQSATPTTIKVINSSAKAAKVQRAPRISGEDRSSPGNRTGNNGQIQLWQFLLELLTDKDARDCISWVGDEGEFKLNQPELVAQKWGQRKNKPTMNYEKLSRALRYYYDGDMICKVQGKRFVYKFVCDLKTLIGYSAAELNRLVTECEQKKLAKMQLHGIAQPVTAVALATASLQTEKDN
# How it was run: as §1
# ERG = molecular target: T4, ERG (Homo sapiens, UniProt P11308 1-479)
# T4 sequence: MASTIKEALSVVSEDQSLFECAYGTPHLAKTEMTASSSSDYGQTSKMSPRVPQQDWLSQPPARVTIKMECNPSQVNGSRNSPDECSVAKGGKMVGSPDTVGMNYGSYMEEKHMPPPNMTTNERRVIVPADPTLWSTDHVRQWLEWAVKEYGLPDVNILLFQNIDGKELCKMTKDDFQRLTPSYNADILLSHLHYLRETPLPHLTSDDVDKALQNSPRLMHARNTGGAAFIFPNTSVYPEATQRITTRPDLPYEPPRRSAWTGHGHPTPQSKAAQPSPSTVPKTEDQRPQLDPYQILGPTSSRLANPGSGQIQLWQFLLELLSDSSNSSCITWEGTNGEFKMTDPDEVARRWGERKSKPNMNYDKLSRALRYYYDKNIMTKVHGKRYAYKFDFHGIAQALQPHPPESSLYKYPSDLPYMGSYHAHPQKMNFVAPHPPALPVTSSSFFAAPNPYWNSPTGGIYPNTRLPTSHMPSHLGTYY
# How it was run: as §1
# ELF1 = ELF1 (Homo sapiens, UniProt P32519 1-619)
# ELF1, sequence (P32519 whole entry): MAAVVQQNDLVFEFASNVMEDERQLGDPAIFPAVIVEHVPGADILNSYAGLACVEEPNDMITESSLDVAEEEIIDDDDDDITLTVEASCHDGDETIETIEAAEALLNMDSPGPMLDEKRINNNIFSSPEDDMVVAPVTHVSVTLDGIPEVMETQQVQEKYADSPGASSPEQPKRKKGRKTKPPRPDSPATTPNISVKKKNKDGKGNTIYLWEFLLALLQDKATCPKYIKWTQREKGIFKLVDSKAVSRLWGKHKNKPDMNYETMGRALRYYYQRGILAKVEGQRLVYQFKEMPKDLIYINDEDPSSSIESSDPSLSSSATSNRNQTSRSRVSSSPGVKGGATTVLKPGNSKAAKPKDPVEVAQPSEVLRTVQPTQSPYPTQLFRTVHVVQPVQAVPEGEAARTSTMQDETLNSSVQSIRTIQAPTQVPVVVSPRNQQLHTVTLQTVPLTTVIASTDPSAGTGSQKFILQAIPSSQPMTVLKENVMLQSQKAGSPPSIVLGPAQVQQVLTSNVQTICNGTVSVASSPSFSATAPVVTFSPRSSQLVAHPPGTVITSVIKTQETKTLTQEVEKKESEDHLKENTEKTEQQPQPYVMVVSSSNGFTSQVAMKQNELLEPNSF
# How it was run: as §1
# EHF = molecular target: T5, EHF (Homo sapiens, UniProt Q9NZC4 1-300)
# T5 sequence: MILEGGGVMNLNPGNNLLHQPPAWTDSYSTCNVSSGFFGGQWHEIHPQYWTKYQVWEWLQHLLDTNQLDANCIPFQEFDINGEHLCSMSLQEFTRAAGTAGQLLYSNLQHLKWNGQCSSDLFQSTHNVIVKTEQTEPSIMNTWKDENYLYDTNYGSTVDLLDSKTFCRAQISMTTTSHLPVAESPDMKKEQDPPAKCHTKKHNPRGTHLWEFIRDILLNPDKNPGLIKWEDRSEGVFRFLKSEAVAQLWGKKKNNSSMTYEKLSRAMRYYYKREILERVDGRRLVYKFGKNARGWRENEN
# How it was run: as §1
# SPIB = SPIB (Homo sapiens, UniProt Q01892 1-262)
# SPIB, sequence (Q01892 whole entry): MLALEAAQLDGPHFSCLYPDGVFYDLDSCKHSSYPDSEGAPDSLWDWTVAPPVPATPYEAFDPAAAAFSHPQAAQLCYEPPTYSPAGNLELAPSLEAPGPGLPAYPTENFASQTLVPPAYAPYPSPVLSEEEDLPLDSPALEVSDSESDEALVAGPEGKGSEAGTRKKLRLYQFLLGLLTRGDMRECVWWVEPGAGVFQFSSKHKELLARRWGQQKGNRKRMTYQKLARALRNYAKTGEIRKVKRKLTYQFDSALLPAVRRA
# How it was run: as §1
# ELK3 = molecular target: T6, ELK3 (Homo sapiens, UniProt P41970 1-407)
# T6 sequence: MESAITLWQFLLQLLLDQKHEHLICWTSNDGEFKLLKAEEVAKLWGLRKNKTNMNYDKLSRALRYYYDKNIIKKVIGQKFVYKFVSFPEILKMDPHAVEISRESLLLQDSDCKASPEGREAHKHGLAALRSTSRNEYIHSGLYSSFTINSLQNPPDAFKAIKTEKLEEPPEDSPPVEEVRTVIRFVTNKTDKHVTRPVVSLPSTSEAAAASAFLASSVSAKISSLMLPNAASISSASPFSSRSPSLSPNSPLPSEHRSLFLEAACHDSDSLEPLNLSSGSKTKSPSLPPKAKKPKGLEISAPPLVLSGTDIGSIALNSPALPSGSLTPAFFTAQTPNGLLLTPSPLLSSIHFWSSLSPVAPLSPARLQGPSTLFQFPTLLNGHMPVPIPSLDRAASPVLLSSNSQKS
# How it was run: as §1
# SPI1 = SPI1 (Homo sapiens, UniProt P17947 1-270)
# How it was run: as §1
Sequence,binding signal (FLI1),binding signal (ELK1),binding signal (GABPA),binding signal (ERG),binding signal (ELF1),binding signal (EHF),binding signal (SPIB),binding signal (ELK3),binding signal (SPI1)
GGGCTA,"1.1 fold enrichment (6-mer frequency, TF over GST control)","1.05 fold enrichment (6-mer frequency, TF over GST control)","1.08 fold enrichment (6-mer frequency, TF over GST control)","1.16 fold enrichment (6-mer frequency, TF over GST control)","1.16 fold enrichment (6-mer frequency, TF over GST control)","1.18 fold enrichment (6-mer frequency, TF over GST control)","1.15 fold enrichment (6-mer frequency, TF over GST control)","1.06 fold enrichment (6-mer frequency, TF over GST control)",–
AGTTCT,"1.02 fold enrichment (6-mer frequency, TF over GST control)","1.15 fold enrichment (6-mer frequency, TF over GST control)","1.11 fold enrichment (6-mer frequency, TF over GST control)","1.11 fold enrichment (6-mer frequency, TF over GST control)","1.04 fold enrichment (6-mer frequency, TF over GST control)",–,"1.2 fold enrichment (6-mer frequency, TF over GST control)","1.11 fold enrichment (6-mer frequency, TF over GST control)","1.14 fold enrichment (6-mer frequency, TF over GST control)"
AAGGTT,"1.09 fold enrichment (6-mer frequency, TF over GST control)","1.15 fold enrichment (6-mer frequency, TF over GST control)","1.13 fold enrichment (6-mer frequency, TF over GST control)","1.07 fold enrichment (6-mer frequency, TF over GST control)","1.05 fold enrichment (6-mer frequency, TF over GST control)","1.1 fold enrichment (6-mer frequency, TF over GST control)","1.01 fold enrichment (6-mer frequency, TF over GST control)","1.12 fold enrichment (6-mer frequency, TF over GST control)",–
TACCTG,"1.13 fold enrichment (6-mer frequency, TF over GST control)","1.21 fold enrichment (6-mer frequency, TF over GST control)","1.12 fold enrichment (6-mer frequency, TF over GST control)","1.17 fold enrichment (6-mer frequency, TF over GST control)","1.09 fold enrichment (6-mer frequency, TF over GST control)","1.16 fold enrichment (6-mer frequency, TF over GST control)","1.25 fold enrichment (6-mer frequency, TF over GST control)","1.15 fold enrichment (6-mer frequency, TF over GST control)",–
ATTAGC,"1.17 fold enrichment (6-mer frequency, TF over GST control)","1.08 fold enrichment (6-mer frequency, TF over GST control)","1.08 fold enrichment (6-mer frequency, TF over GST control)","1.15 fold enrichment (6-mer frequency, TF over GST control)","1.11 fold enrichment (6-mer frequency, TF over GST control)","1.07 fold enrichment (6-mer frequency, TF over GST control)","1.03 fold enrichment (6-mer frequency, TF over GST control)","1.09 fold enrichment (6-mer frequency, TF over GST control)",–
TTCGGC,"1.03 fold enrichment (6-mer frequency, TF over GST control)","1.14 fold enrichment (6-mer frequency, TF over GST control)","1.22 fold enrichment (6-mer frequency, TF over GST control)","1.08 fold enrichment (6-mer frequency, TF over GST control)","1 fold enrichment (6-mer frequency, TF over GST control)",–,"1.02 fold enrichment (6-mer frequency, TF over GST control)",–,"1.04 fold enrichment (6-mer frequency, TF over GST control)"
AATCCA,"1.09 fold enrichment (6-mer frequency, TF over GST control)","1.07 fold enrichment (6-mer frequency, TF over GST control)","1.09 fold enrichment (6-mer frequency, TF over GST control)","1.1 fold enrichment (6-mer frequency, TF over GST control)","1.09 fold enrichment (6-mer frequency, TF over GST control)","1.07 fold enrichment (6-mer frequency, TF over GST control)","1.12 fold enrichment (6-mer frequency, TF over GST control)","1.07 fold enrichment (6-mer frequency, TF over GST control)",–
CGGTAT,"1.08 fold enrichment (6-mer frequency, TF over GST control)","1.12 fold enrichment (6-mer frequency, TF over GST control)","1.01 fold enrichment (6-mer frequency, TF over GST control)","1.13 fold enrichment (6-mer frequency, TF over GST control)","1.1 fold enrichment (6-mer frequency, TF over GST control)","1.08 fold enrichment (6-mer frequency, TF over GST control)","1.07 fold enrichment (6-mer frequency, TF over GST control)","1.01 fold enrichment (6-mer frequency, TF over GST control)",–
ATACCA,"1.02 fold enrichment (6-mer frequency, TF over GST control)","1.07 fold enrichment (6-mer frequency, TF over GST control)","1.02 fold enrichment (6-mer frequency, TF over GST control)","1.01 fold enrichment (6-mer frequency, TF over GST control)","1.06 fold enrichment (6-mer frequency, TF over GST control)","1.08 fold enrichment (6-mer frequency, TF over GST control)","1.01 fold enrichment (6-mer frequency, TF over GST control)","1.06 fold enrichment (6-mer frequency, TF over GST control)",–

# From paper PMC7862700, “An all-to-all approach to the identification of sequence-specific readers for epigenetic DNA modifications on cytosine”
